# PubChem BioAssay
# Calls of active or inactive are those of the source. How the calls were made is not given here.
# Assay: inhibition of 3D7 malaria parasite growth – strain 3D7 (AID 2306);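 further: 0% = DMSO wells and 100% = chloroquine plus artemisinin control wells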
# Settings: P. falciparum 3D7 erythrocytic growth, LDH absorbance, 72 h; at 2 µM; stronger effect = higher value
row,SMILES,growth inhibition
1,C[C@@H]1CC[C@H](NC(=O)[C@H](CC2CCCC2)NC(=O)N2CCNCC2)C(=O)CN1S(=O)(=O)c1ccccn1,84% (active)
2,O=C(Nc1cccc(C(F)(F)F)c1)c1cccc(S(=O)(=O)NCC2CCN(CC3CCCCC3)CC2)c1,97% (active)
3,CCc1cn2c3c(cc(C(=O)N[C@@H](Cc4ccccc4)[C@H](O)CNC(C)C)cc13)N(C)S(=O)(=O)C2,98% (active)
4,O=C(NCCc1cccc(F)c1)c1ccc(N2CCN(c3ccncc3)CC2)cn1,94% (active)
5,CCc1cn2c3c(cc(C(=O)N[C@@H](Cc4ccccc4)[C@H](O)CNC4CC4)cc13)N(CC)S(=O)(=O)CC2,98% (active)
6,CC(C)(CNCc1cccc(Oc2ccccc2)c1)c1nc(-c2ccc(Cl)c(O)c2)c(-c2ccnc(N)n2)[nH]1,97% (active)
7,O=C(Nc1cccc(CN2CCCN(Cc3ccc(O)cc3)CC2)c1)c1cc2ccccc2s1,100% (active)
8,Cc1nc(-c2cccc(Nc3nccc(NCC(O)c4ccccc4C(F)(F)F)n3)c2)cs1 (configuration not stated),97% (active)
9,O=C(CCc1ccccc1)N[C@H](Cc1c[nH]c2ccccc12)C(=O)N1CCC(NCc2ccc3c(c2)Cc2ccccc2-3)CC1,92% (active)
10,Cc1nn(CC(C)C)c2sc(C(=O)N3CCN(S(=O)(=O)c4ccc(C#N)cc4)CC3)cc12,99% (active)
11,Cc1cnc(C(=O)Nc2ccc3c(c2)CCCN(Cc2c[nH]c4cnccc24)C3)cn1,92% (active)
12,COc1ccc(-n2ccnc2SCC(=O)Nc2cc(C(F)(F)F)ccc2Cl)c(OC)c1,98% (active)
